Compound activity: PubChem BioAssay, The Scripps Research Institute Molecular Screening Center
rCAG binder = r(CAG) repeat RNA binding; inhibition, % at 3 µM; TO-PRO-1 dye displacement fluorescence; 370,000 tested, 1.3% active; AID 651821;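 active = inhibition above the plate cutoff, the mean of all test compounds on that plate plus 3 SD, cut at about 35% in these data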;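 note: 0% = DMSO alone and 100% = 100 µM mitoxantrone as full dye displacement; higher means more dye released from RNA so lower well fluorescence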
TLR9-MyD88 inh = blocks human TLR9 binding to MyD88 | Q9NR96+Q99836 | CHO BLA complementation TLR9-MyD88, CCF4 FRET ratio | inhibition, % at 4.98 µM | 340,000 tested, 0.21% active | AID 504734;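 active = inhibition above the mean over all tested compounds plus 3 SD, cut at about 21% in these data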;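 note: 0% = DMSO only wells and 100% = clavulanate BLA inhibitor control wells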
NOD2 RIPK2 PPI = NOD2-RIPK2 protein interaction inhibition; O43353; CHO BLA complementation NOD2-RIPK2, CCF4 ratio; inhibition, % at 4.98 µM; 360,000 tested, 0.38% active; AID 624267; in the data active = inhibition above about 21%;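 note: 0% = vehicle only and 100% = reference blocker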
PRMT1 inh = PRMT1 (human) inhibition, primary screen | inhibition, % at 2.79 µM | recombinant PRMT1, activity-based probe fluorescence polarization | 370,000 tested, 1.3% active | Q99873 | AID 652257;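 active = inhibition above about 21% made by adding two undisclosed values, limit read from the data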
ABHD5 PLIN5 PPI = inhibitors of human ABHD5-perilipin-5 interaction. Q00G26+Q8WTS1. 360,000 tested, 0.78% active. Split G. princeps luciferase complementation, luminescence, 4 h. inhibition, % at 4 µM;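 active = inhibition above the mean inhibition across every tested compound plus 3 SD, cut at about 22% in these data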;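 note: 0% = DMSO only wells and the 100% control is not disclosed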
TLR4-MyD88 BLA = blocks binding of human TLR4 to MyD88 | 200,000 tested, 0.18% active | inhibition, % at 8.4 µM | HeLa CL3-4 TLR4/MyD88 BLA complementation, FRET ratio | O00206+Q99836; in the data active = inhibition above about 25%;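 note: 0% = vehicle and 100% = reference inhibitor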
TLR9-MyD88 cf = confirmation of human TLR9-MyD88 binding inhibitors; shares compounds with TLR9-MyD88 inh; CHO TLR9/MyD88 BLA complementation, CCF4 FRET ratio; inhibition, % at 4.98 µM; 680 tested, 51% active; AID 540250;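 active = mean inhibition across three repeats above about 21% taken from the earlier screen, limit read from the data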;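 note: blue over green emission ratio reports constitutive TLR9 MyD88 association via BLA complementation; 0% = DMSO vehicle wells and 100% = clavulanate BLA inhibitor wells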
Target sequence (Q9NR96 whole entry, looked up): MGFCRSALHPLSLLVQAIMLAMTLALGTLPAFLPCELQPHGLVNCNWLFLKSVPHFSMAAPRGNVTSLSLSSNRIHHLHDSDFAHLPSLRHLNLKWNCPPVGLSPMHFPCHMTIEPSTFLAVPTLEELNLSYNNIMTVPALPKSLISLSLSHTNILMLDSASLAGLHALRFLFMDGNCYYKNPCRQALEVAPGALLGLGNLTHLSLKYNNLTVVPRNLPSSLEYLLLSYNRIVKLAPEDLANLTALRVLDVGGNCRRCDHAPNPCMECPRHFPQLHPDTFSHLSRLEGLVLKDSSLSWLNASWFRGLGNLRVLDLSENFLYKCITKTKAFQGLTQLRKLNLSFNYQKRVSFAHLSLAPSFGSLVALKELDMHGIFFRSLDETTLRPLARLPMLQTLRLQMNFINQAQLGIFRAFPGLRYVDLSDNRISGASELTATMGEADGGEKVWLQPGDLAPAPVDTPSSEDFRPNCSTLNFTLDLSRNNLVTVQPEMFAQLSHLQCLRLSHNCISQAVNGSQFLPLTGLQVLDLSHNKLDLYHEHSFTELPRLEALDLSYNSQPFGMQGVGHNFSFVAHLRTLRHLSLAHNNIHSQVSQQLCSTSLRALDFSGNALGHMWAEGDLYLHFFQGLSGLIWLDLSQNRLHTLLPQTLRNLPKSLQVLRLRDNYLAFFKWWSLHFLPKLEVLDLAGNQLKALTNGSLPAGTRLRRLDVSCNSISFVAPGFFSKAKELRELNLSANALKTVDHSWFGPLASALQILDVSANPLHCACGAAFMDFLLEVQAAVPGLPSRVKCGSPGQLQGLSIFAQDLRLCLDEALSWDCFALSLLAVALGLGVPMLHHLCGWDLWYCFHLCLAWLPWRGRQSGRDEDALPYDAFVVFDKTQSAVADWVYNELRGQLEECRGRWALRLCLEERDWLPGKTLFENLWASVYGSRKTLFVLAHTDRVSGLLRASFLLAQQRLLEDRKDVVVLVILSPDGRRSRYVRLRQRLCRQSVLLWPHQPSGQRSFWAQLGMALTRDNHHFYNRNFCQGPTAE
BLA nonselective = beta-lactamase reporter inhibition, counter-screen artifact; shares compounds with TLR9-MyD88 inh; CHO-BLA cells, CCF4 FRET ratio, BLA reporter; inhibition, % at 4.98 µM; 680 tested, 7% active; AID 540251;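 active = mean inhibition above a 50% cutoff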;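 note: counterscreen of TLR9-MyD88 hits on CMV-driven BLA in CHO-K1 cells; 0% = DMSO alone and 100% = clavulanate blocking BLA; higher means less blue over green ratio so more BLA blockade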
TLR9 CHO cytotox = counter-screen for TLR9-MyD88 inhibitors: cytotoxicity in CHO cells; luminescence; inhibition, % at 4.98 µM; 680 tested, 39% active; shares compounds with TLR9-MyD88 inh; in the data active = inhibition above about 11%
* marks the source's active call; other numbers are inactive results; / = no result shown. Only some compounds are listed: those with a hit (about 3.3% of all), similar ones and a draw of the others.

SMILES	rCAG binder	TLR9-MyD88 inh	NOD2 RIPK2 PPI	PRMT1 inh	ABHD5 PLIN5 PPI	TLR4-MyD88 BLA	TLR9-MyD88 cf	BLA nonselective	TLR9 CHO cytotox
CCOC(=O)[C@]12CCC=C1N(Cc1ccco1)C(=O)[C@H](CC(=O)NCCC(C)C)C2	3.3	/	-3.8	-4.1	-8.7	/	/	/	/
CCCn1c(/C=C/c2cc[n+](C)cc2)nc2ccccc21	-10.0	29.5*	16.3	8.6	4.7	/	17.2	22.1	-0.8
CC(=O)C1=CCC(c2ccccc2Cl)N(S(=O)(=O)c2ccc(C)cc2)C1 (configuration not stated)	2.8	/	-6.9	3.5	17.9	/	/	/	/
Cc1cn2c(N)c(/C=C3\C=Nc4ccccc43)c(=O)nc2s1	24.6	-3.7	-2.6	-3.0	3.4	/	/	/	/
COc1cc2[nH]c3c(Cl)ncnc3c2cc1OC	1.4	-9.6	-15.2	1.4	5.8	7.0	/	/	/
COCC(=O)N(c1ccc(C(C)(C)C)cc1)C(C(=O)NC(C)(C)C)c1cccnc1 (configuration not stated)	/	/	/	2.3	/	/	/	/	/
CN(C)S(=O)(=O)c1cccc(NC(=O)c2cc([N+](=O)[O-])ccc2N2CCCCC2)c1	6.1	21.6*	7.9	-28.7	-3.7	/	1.4	2.1	4.4
O=C(NC(Cc1ccccc1)C(=O)N1CCCCC1)c1ccccc1 (configuration not stated)	0.9	1.6	1.2	-4.2	7.3	/	/	/	/
O=C(CCS(=O)(=O)c1ccc(F)cc1)N1CCOCC1	6.2	1.5	-5.1	-3.1	-1.6	/	/	/	/
CC(C)n1cc(CN2CCCC(C(=O)Nc3cccc(-c4cc5ccccc5[nH]4)c3)C2)cn1 (configuration not stated)	6.7	23.4*	4.7	-5.0	13.0	/	5.5	-0.6	7.2
COc1ccc(NC(=O)c2sc3nc(-c4cccnc4)ccc3c2N)cc1	0.6	34.1*	12.3	-1.8	-4.5	/	7.8	5.3	7.8
CCNC(=O)C1CCCN(C(=O)c2ccc(OC)c(OC)c2)CC1 (configuration not stated)	0.5	/	-9.8	0.0	-6.2	/	/	/	/
Cc1oc(-c2cc(F)ccc2F)nc1CN1CCN(c2cnccn2)CC1	-7.1	21.7*	1.2	-10.4	-8.0	-1.9	-1.6	-2.5	1.6
O=Nc1c(O)n(Cc2ccc(Cl)cc2Cl)c2ccccc12	14.8	33.3*	16.0	1.4	-1.7	0.1	22.6*	20.3	1.8
C/C(Cl)=C\Cn1c(O)c(N=O)c2ccccc21	-0.9	21.3*	19.0	-3.3	-14.6	8.5	9.3	10.7	1.9
CCOC(=O)CNC(=O)CSc1nc(-c2ccc(OC)cc2)ns1	-2.4	22.4*	-1.0	2.6	1.8	2.1	1.4	-2.5	5.2
CN1CC(O)([C@H](Cc2ccccc2)NC(=O)OC(C)(C)C)OCC1C(=O)NCc1cccc2ccccc12 (some centres not stated)	/	/	/	5.3	/	/	/	/	/
CCOC(=O)Cc1csc(/N=C/c2c(O)n(-c3ccccc3C(F)(F)F)c(=O)c3ccccc23)n1	5.1	22.2*	8.7	2.6	4.9	17.8	8.1	8.7	10.1
CCCCCCCCCCCCCCC(O)C[N+](C)(CCO)CCO (configuration not stated)	7.2	4.8	9.3	-2.2	18.6	/	/	/	/
O=C(Nc1c2c(nn1-c1ccccc1)CS(=O)(=O)C2)C1CC1	3.9	4.0	-7.4	-4.0	-2.2	/	/	/	/
Cc1ccc(NC(=O)c2cccc(C(F)(F)F)c2)cc1NC(=O)c1[nH]cnc1C(N)=O	2.4	27.8*	-6.1	0.4	0.3	/	2.3	5.1	-2.7
